Structures are written as SMILES. Values without a mark were called inactive. Calls of active or inactive are those of the source.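 Rule for the calls: active = inhibition at or above 50% at 10 µM; inactive = inhibition below 50%.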

This assay is described as follows: inhibitors of Sendai virus-induced IRF3 signaling, primary screen, TLR/RLR signaling modifier project, cell-based, Sendai virus stimulus, luciferase, 10K MLSCN set (AID 602276).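 Note: firefly luciferase from ISG56 promoter only with Renilla not read in this screen; 0% = Sendai virus plus DMSO and 100% = medium plus DMSO without virus.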 The note with it: HEK293 RL24 IRF3 luciferase reporter, at 10 µM, stronger effect = higher value.
Regarding `CC(C)(Oc1ccc(Cl)cc1)C(=O)NCc1ccncc1`, the inhibition was 11.3%. The same measure for `Cc1ccc(C)c(S(=O)(=O)NCc2cccnc2)c1`: 141% (active); for `Cc1cc(-c2ccccc2)c(C#N)c(N)n1`: 18.7%; for `CCCCCc1c(C)nc(SCC(=O)O)[nH]c1=O`: -8.6%.

Regarding `COC(=O)c1ccc(NC(=O)C(C)N2C(=O)c3ccccc3C2=O)cc1` (stereo not given), the inhibition was -2.42%. On to `O=C(Nc1cccnc1)c1cccc(NC(=O)c2ccco2)c1`, for which the inhibition is 16.9%. For `Cc1ccnc(NC(=O)CCC(=O)N(CC(=O)NC(C)(C)C)C2CCCC2)c1` the value was 9.05%; for `COCCNC(=O)CN(C)S(=O)(=O)c1ccc(Br)cc1`, 11.2%; for `CC(=O)NC(C)c1nc2ccccc2n1C(C)C` (stereo not given), 14.5%. The same measure for `COC(=O)C1CCN(C(=O)c2sc3nc(-c4ccc(F)cc4)cn3c2C)CC1`: 10.2%; for `CC(Sc1nnnn1C)C(=O)Nc1ccc(Oc2ccccc2)cc1` (stereo not given): -8.41%; for `c1ccc(Cn2nnnc2C(c2cccs2)N2CCSCC2)cc1` (stereo not given): -6.43%.

In the case of `Cn1c(=O)[nH]c(=O)c2c1nc(NCCCn1ccnc1)n2Cc1cccc(Br)c1`, the inhibition was 16.8%. Regarding `CCOC(=O)N1CCN(C(=O)c2c(-c3ccccc3)noc2C)CC1`, the inhibition is 14%. Turning to `COc1ccc2c(c1OC)C(=O)N(c1ccc3c(c1)CCC3)C2=O`, the inhibition was 8.67%. Regarding `Cc1ccc(NC(=O)C2CCCN(S(=O)(=O)c3cnc[nH]3)C2)cc1C` (stereo not given), the inhibition was 20.9%. For `O=C(Cn1ncc2c1-c1ccccc1OC2)N1CCN(c2ccccn2)CC1` the value was 3.72%; for `C/C=C/c1ccc(OCCn2cncn2)c(OC)c1`, -19.9%. For `Cc1c(C(=O)OC2CCCCC2)[nH]c2c1C(=O)CC(C)(C)C2` the value was -3%.

For `COc1ccccc1N1C(=O)CC(Sc2nc(C)cc(C)n2)C1=O` (stereo not given), the inhibition is 14.5%. For `Cc1nc(SCCC(=O)O)c2ccccc2n1` the value was 11.6%. The same measure for `Nc1sccc1C(=O)c1ccc(Cl)cc1`: 2.24%. The same measure for `Cc1ccccc1Cn1ccc(NC(=O)c2onc(C)c2Cl)n1`: -15.7%; for `Nc1c(C(=O)NCCN2CCOCC2)c2nc3ccccc3nc2n1-c1ccc2c(c1)OCO2`: 11.3%; for `Cc1cc(C(=O)Nc2nc3c(s2)CCCC3)cs1`: -47%. On to `COC(=O)CNc1nc(C2CC2)nc2c1nnn2Cc1ccccc1Cl`, for which the inhibition was 18.2%. The same measure for `CCN1CCN(C(c2ccc(F)cc2)c2nnnn2Cc2cccs2)CC1` (stereo not given): 4.23%; for `O=C1CN(c2nc3ccccc3n3cnnc23)CC(=O)N1CCc1ccccc1`: 6.8%. Consider `O=S(=O)(c1ccc(S(=O)(=O)N2CCN3CCCC3C2)cc1)N1CCCC1` (stereo not given), for which the inhibition was 6.16%. The same measure for `O=C1CC(c2cccc(Cl)c2)Cc2nc(N3CCN(c4ccccc4)CC3)ncc21` (stereo not given): -7.91%; for `CCC1SC2=NC(C)=C(C(=O)OC)C(c3ccc(C)cc3)N2C1=O` (stereo not given): -10.4%. On to `O=C(CN1CCC(NC(=O)c2ccc(F)cc2)CC1)NCc1ccccc1F`, for which the inhibition is 10.1%. For `COC(=O)C(C)NC(=O)C12CC3CC(CC(C3)C1)C2` (stereo not given) the value was -0.739%; for `Cc1ccc(S(=O)(=O)NC(=O)c2cc(C)n(CCCn3ccnc3)c2C)cc1`, 11.6%. `O=S(=O)(NCC(c1cccnc1)N1CCN(c2ccccc2)CC1)c1cc(F)ccc1F` (stereo not given): the inhibition was 21.7%. Regarding `COc1ccc2ccccc2c1CN1CCN(C)CC1`, the inhibition was 7.96%.

As to `CCOC(=O)/C=C1\CC(=O)Nc2nonc2N1`, the inhibition is 22%.

For `CCn1ncc(Cl)c1C(=O)Nc1ccncc1`, the inhibition is 3.99%. Take `Cn1c(=O)cc(OCC(=O)NCCCN2CCN(c3cccc(Cl)c3)CC2)c2ccccc21`: the inhibition is 25%. With `CCOc1cc(C(=O)N(C)Cc2cc3cc(OC)ccc3[nH]c2=O)cc(OCC)c1OCC`, the inhibition was 15.8%.

For the origin of these results see PubChem BioAssay.
